FEN1 inh-1: qHTS Assay for the Inhibitors of Human Flap endonuclease 1 (FEN1) | Potency, µM (top dose mostly 114 µM), without a hit: at the highest dose activity change, negative = inhibition, usual class: inhibitors | Recombinant FEN1 flap cleavage, fluorescence, 15 min | actives 0.35% (n = 390,000); further: on the % scale 0 is the no-effect control and ±100 the full control effect; nearly all actives have a fitted effect of over 65% in size
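In this screen, 50 nM flap DNA substrate was added to 10 nM FEN1 pretreated with compound for 15 min at room temperature; cleavage was followed with reads at 0 and 15 min, and Hill fitting gave concentration–response parameters.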
PGK inhibitor: qHTS Assay to Find Inhibitors of Phosphoglycerate Kinase; AID 602233, 2012; PGK/GAPDH coupled, Kinase-Glo luminescence, 60 min; actives 0.043% (n = 380,000); Potency, µM (series often up to 57.5 µM), inactives show at the top dose activity change, negative = inhibition, actives largely listed as inhibitors; Phosphoglycerate kinase, glycosomal (Trypanosoma brucei brucei), P07378; further: on the % scale 0 is the no-effect control and ±100 the full control effect; nearly all actives have a fitted effect of over 60% in size
Target sequence (P07378 whole entry, looked up): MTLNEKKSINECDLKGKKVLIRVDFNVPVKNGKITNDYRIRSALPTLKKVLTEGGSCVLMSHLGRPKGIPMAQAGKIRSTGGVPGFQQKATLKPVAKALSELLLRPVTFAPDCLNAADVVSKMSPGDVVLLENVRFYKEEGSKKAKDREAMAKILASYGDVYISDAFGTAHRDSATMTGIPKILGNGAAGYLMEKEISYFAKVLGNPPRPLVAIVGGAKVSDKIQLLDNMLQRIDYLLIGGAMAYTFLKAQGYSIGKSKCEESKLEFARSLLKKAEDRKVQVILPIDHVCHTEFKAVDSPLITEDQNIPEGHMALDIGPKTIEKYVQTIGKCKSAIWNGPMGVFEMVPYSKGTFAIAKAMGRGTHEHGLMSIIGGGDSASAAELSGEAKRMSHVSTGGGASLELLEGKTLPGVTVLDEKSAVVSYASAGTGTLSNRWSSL
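Recombinant glycosomal PGK reaction used 1,3-bisphosphoglycerate generated in-well by GAPDH (100nM final) in 100mM TEA pH 7.6, 5mM MgCl2, 0.01% Tween-20. After 60 minutes at room temperature, ATP was read by Kinase-Glo Plus luminescence end-point.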
BCR signal inh: qHTS Assay to Find Inhibitors of Chronic Active B-Cell Receptor Signaling; ABC-DLBCL IkBa-CBG/CBR reporter, luminescence ratio, 4 h; Potency, µM (highest dose often 46.1 µM), for the others: at the highest dose activity change, negative = inhibition, most hits filed as inhibitors; actives 0.05% (n = 340,000); AID 493014, 2011; active means well fitted inhibition curve with a large enough effect in the signal ratio, with a control signal flat, not every such curve was filed as active; inconclusive means small, poorly fitted or top-dose-only effect, or effect the other way, or a change in a side signal; the % refers to the signal ratio;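 further: plate controls were basal doxycycline-induced cells for no effect and cells given 10 µM MG132 for full effect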
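Doxycycline induced both beetle luciferases in TMD8 lymphoma cells; IKK-driven degradation limits the IkappaBalpha-fused green signal, while red luminescence normalises for cell number and nonspecific effects. Compounds tested up to 46 uM, 4 hrs.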
Pin1 inhibitor: qHTS Assay to Find Inhibitors of Pin1. Pin1 FP peptide displacement, HiFluor488, 10 min. Peptidyl-prolyl cis-trans isomerase NIMA-interacting 1 (Homo sapiens), Q13526. AID 504891, 2011. actives 0.009% (n = 390,000). Potency, µM (titrated, usually from 115 µM), for the others: at the top dose activity, negative = inhibition, most hits filed as inhibitors; active means well fitted inhibition curve with a large enough effect in the polarisation, with a control signal flat, not every such curve was filed as active; inconclusive means small, poorly fitted or top-dose-only effect, or effect the other way, or a change in a side signal; inactive means no such curve, though single readings can be large or run the other way; the % refers to the polarisation; further: on the % scale 0 is the no-effect control and ±100 the full control effect
B2AR arrestin: qHTS assay of beta-arrestin-biased ligands of beta2-adrenergic receptor | Beta-2 adrenergic receptor (Homo sapiens), P07550 | beta-arrestin recruitment to beta2AR, cell-based reporter | Potency, µM (titrated, usually from 46.1 µM), for the others: at the top dose activation, actives largely listed as activators | actives 0.02% (n = 330,000) | AID 492947, 2010;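 further: 0% = DMSO controls and full agonism = EC100 isoproterenol or metaproterenol; nearly all actives have a fitted effect of over 65% in size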
Anesthetic bind: qHTS Assay for Identification of Novel General Anesthetics; Ferritin light chain (Equus caballus), P02791; apoferritin/1-aminoanthracene competitive binding, fluorescence; Potency, µM (series often up to 77.5 µM), inactives show at the top dose activity change, negative = displacement, actives largely listed as inhibitors; actives 0.074% (n = 350,000); further: on the % scale 0 is the no-effect control and ±100 the full control effect; nearly all actives have a fitted effect of over 20% in size
Target sequence (P02791 2-175 limits assumed): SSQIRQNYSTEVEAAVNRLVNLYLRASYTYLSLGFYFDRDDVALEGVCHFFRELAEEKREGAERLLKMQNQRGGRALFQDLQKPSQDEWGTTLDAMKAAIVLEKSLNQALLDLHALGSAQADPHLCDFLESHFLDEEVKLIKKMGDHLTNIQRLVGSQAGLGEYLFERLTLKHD
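In PBS, apoferritin at 10 uM is loaded with 1-AMA from a 50% saturated solution. After 10 min of compound exposure at ambient temperature, reduced 535 nm fluorescence indicates probe displacement.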
FEN1 inh-2: qHTS Assay for the Inhibitors of FEN1: Confirmatory Assay for Cherry-picked Compounds. actives 79% (n = 880). Potency, µM, most hits filed as inhibitors. FEN1 flap cleavage, TAMRA/BHQ2 fluorogenic DNA substrate. shares compounds with FEN1 inh-1. AID 720498, 2013; further: nearly all actives have a fitted effect of over 60% in size
Numbers without * were called inactive; i = inactive; ? = inconclusive; . = not tested or not shown; [ ] = dose if it differs, or a comment. The list is not random: actives were taken first. Their share in the collection is about 0.45%. Unless noted, the call rests on the fitted dose curve; in most records, active means well fitted curve in the direction sought with a large enough effect; inconclusive means small, poorly fitted or top-dose-only effect, or another doubt; inactive means no such curve, though single readings can be large; an effect the other way counts as inactive or inconclusive. Potency means the concentration at half of the fitted maximal effect.

SMILES	FEN1 inh-1	PGK inhibitor	BCR signal inh	Pin1 inhibitor	B2AR arrestin	Anesthetic bind	FEN1 inh-2
COc1ccc(C2Nc3ccccc3C(=O)N2Cc2ccccc2OC)cc1COc1ccc(NC(C)=O)cc1 (stereo not given)	.	.	.	24%	.	.	.
O=C(CNC(=O)c1cccs1)OCC(=O)c1ccccc1	-3%	.	-10%	6%	0%	-18%	.
Cc1cc(C)nc(/N=C(\N)Nc2ccc3c(c2)OCCO3)n1	79µM*	-3%	4%	3%	0%	-12%	67*
CC1=C(C#N)c2nc(N)c(C#N)c(C)c2/C1=C\c1ccc(-c2ccccc2C(=O)O)o1	40µM*	-29%	6%	.	0%	-4%	48*
COc1ccc(-n2sc3ccc(F)cc3c2=O)cc1	?	-6%	?	-21%	-1%	.	.
O=C(O)CN1C(=O)/C(=C\c2cc(Br)ccc2OCc2ccc([N+](=O)[O-])cc2)SC1=S	?	?	?	.	0%	1%	85*
CCOC(=O)c1c(O)c(O)c(C(=O)OCC)n1-c1ccccc1	18µM*	-5%	?	-2%	0%	-4%	9.5*
Cc1ccccc1Nc1nc(N)nc(COC(=O)c2ccc([N+](=O)[O-])o2)n1	?	8%	0%	2%	-3%	.	21*
O=[N+]([O-])c1ccc(C=Nc2cccc3ccccc23)s1	?	-3%	?	-27%	0%	-24%	6*
CN(C)CCCNc1c2ccccc2nc2ccccc12	11µM*	i	?	-2%	-1%	123%	8.5*
COc1ccccc1C(=O)NCCC(=O)Nc1nc2ccccc2[nH]1	-9%	5%	?	4%	0%	.	.
CN(C)CCNC(=O)c1cc(Sc2ccc(F)cc2)nc2ccccc12	.	.	?	.	0%	-13%	.
Oc1ccc(/C=C/c2ccccc2)c2cccnc12	.	.	.	-1%	.	.	.
O=C(O)c1ccc(N2C(=O)CSC2=S)cc1	-3%	-13%	.	14%	.	.	?
CNc1cc(-n2nc(C)cc2-c2ccccc2)ncn1	-5%	-1%	-5%	4%	-1%	-6%	.
CCOC(=O)C1CCNC(=O)C1=O (stereo not given)	20µM*	-6%	.	-1%	.	.	21*
COc1ccc(/C=C2\SC(=O)N(CC(=O)Nc3ccc(O)cc3)C2=O)cc1OC	9%	i	-4%	0%	-1%	2%	.
c1ccc2c(c1)Cc1cc3ccccc3nc1-2	?	-9%	?	-2%	-1%	-5%	30*
CN1C2CCC1/C(=C\c1ccc(F)cc1)C(=O)/C2=C/c1ccc(F)cc1	-5%	4%	1%	0%	3%	2%	.
COc1cc(-c2ccc3ncnc(NCc4ccc(C)o4)c3c2)cc(OC)c1OC	.	.	.	9%	.	.	?
O=C(Nc1ccc(OC(F)F)cc1)c1nc(SCc2ccccc2F)ncc1Cl	-1%	.	.	.	.	.	.
O=C1CN(S(=O)(=O)c2ccc3c(c2)OCCO3)CCN1S(=O)(=O)c1c(F)cccc1F	.	.	.	-2%	.	.	.
CCc1ccc2nc3nc(C)cc(C)c3c(N)c2c1	?	-4%	?	12%	3%	786%	?
COC(=O)C(N)Cc1ccc(O)c(O)c1 (stereo not given)	-1%	1%	?	?	0%	-11%	.
O=C(Nc1ccc(N2CCN(C(=O)c3ccccc3)CC2)cc1)c1ccc([N+](=O)[O-])o1	-1%	-6%	?	?	0%	-20%	27*
SMILES	FEN1 inh-1	PGK inhibitor	BCR signal inh	Pin1 inhibitor	B2AR arrestin	Anesthetic bind	FEN1 inh-2
COc1ccc(NC(=O)CN2C(=O)S/C(=C/c3cccn3-c3ccc(C(=O)O)cc3)C2=O)cc1	.	.	-4%	.	0%	1%	.
COc1cc(NC(=O)c2cc3c(C)nc4ccccc4c3o2)cc(OC)c1OC	?	-9%	8%	?	0%	91%	?
CN(C)CCNc1ccc2nnn3c4ccc(O)cc4c(=O)c1c23	13µM*	i	.	-4%	.	.	8.5*
O=c1c2ccccc2nc2sc(Nc3ccc4c(c3)CNC4)nn12	.	.	.	0%	.	.	38*
COc1cccc(C2c3c(ncn(-c4ccc(C#N)cc4)c3=N)Oc3ccc4ccccc4c32)c1 (stereo not given)	.	.	.	38%	.	.	.
O=S1(=O)N=C(Oc2ccccc2F)c2ccccc21	.	.	.	0%	.	.	.
O=C(OCc1nnc(-c2ccccc2)o1)c1ccc([N+](=O)[O-])o1	?	-10%	0%	-5%	0%	.	.
Cc1ccc(NC(=O)CN2C(=O)S/C(=C\c3cc(Cl)c(OCC(=O)O)c(Cl)c3)C2=O)cc1	45µM*	?	0%	.	0%	-10%	76*
O=C(COC(=O)c1ccc([N+](=O)[O-])o1)NC1CCCCC1	?	-2%	-2%	-9%	0%	.	6.7*
COc1ccc(O)c(C(=O)c2cc(SCC(=O)O)c3nc4sc5c(c4c(=O)n3c2)CCCC5)c1	?	-1%	2%	.	0%	-16%	38*
COc1ccc(C(=O)O)c(O)c1OC	.	.	.	.	.	0%	.
CNC(=S)N/N=C(\C)c1ccc(Cl)s1	0%	12%	16µM*	-7%	18µM*	3%	.
COCCCc1cc(F)c(S(=O)(=O)N2CCN(S(=O)(=O)c3ccc4c(c3)OCCO4)CC2)cc1F	.	.	.	-2%	.	.	.
COc1ccc(-c2nc3c(C(=O)NCCN(C)C)cccc3c3ccccc23)cc1	32µM*	-6%	.	-4%	.	.	34*
Cc1ccc(Cn2ncc3c4sc(C)cc4n(C)c3c2=O)cc1	.	.	.	-5%	.	.	.
C[C@](N)(Cc1ccc(O)c(O)c1)C(=O)O	-7%	-6%	0%	?	0%	-8%	?
COc1cc(/C=C2\CC/C(=C\c3cc(OC)c(O)c(OC)c3)C2=O)cc(OC)c1O	6.3µM*	-23%	?	126%	0%	-11%	8.5*
Oc1ccc(NCc2ccccc2OCc2ccccc2F)cc1	?	-3%	?	3%	6%	?	?
